Data taken from ChEMBL document CHEMBL1961873, “Compounds: GSK PKIS; Assays: Nanosyn kinase panel” (2012).
Several values for one entry are separate records, joined by “and”; a condition that tells them apart may be missing. Identical values can stand only once.

How the values were obtained:
[1] = molecular target: Tyrosine-protein kinase receptor UFO (Homo sapiens) (UniProt P30530); details: at 1 µM
[2] = molecular target: Tyrosine-protein kinase Blk (Homo sapiens) (UniProt P51451); details: at 0.1 µM
Chain of Tyrosine-protein kinase Blk (Homo sapiens) (P51451 2-505 limits assumed): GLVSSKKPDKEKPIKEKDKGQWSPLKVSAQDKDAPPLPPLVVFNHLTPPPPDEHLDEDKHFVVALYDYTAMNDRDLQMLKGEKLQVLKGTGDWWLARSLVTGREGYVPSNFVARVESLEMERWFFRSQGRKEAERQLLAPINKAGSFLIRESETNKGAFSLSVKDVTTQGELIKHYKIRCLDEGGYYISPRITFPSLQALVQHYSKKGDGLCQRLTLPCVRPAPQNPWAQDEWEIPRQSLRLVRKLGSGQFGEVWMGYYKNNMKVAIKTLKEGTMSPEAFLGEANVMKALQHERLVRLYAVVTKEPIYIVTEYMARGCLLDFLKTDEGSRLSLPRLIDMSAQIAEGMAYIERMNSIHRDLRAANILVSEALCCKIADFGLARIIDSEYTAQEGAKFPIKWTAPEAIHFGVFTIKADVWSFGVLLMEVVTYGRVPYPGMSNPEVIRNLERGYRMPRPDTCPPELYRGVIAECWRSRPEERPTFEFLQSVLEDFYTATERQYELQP

[3] = molecular target: Tyrosine-protein kinase Blk (Homo sapiens) (UniProt P51451); details: at 1 µM
[4] = molecular target: T1, Cytoplasmic tyrosine-protein kinase BMX (Homo sapiens) (UniProt P51813); details: at 0.1 µM
T1 sequence (whole entry): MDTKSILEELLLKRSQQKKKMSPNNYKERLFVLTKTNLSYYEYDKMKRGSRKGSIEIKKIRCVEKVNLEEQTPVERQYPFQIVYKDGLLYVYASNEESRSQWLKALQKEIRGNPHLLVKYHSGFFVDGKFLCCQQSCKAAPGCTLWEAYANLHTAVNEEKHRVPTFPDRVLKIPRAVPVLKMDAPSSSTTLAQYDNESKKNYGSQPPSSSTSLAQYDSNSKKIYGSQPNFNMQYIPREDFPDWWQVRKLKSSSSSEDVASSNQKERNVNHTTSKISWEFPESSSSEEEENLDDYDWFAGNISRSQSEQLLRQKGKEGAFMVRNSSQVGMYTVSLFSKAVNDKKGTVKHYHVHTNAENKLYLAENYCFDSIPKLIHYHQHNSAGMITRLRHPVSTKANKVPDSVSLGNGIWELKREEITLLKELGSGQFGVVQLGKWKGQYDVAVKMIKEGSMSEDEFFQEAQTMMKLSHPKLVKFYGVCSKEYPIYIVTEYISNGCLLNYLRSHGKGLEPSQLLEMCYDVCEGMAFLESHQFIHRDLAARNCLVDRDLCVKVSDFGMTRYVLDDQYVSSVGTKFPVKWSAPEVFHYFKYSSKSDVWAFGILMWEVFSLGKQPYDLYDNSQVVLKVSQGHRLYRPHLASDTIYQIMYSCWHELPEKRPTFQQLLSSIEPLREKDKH

[5] = molecular target: T1, Cytoplasmic tyrosine-protein kinase BMX (Homo sapiens); details: at 1 µM
[6] = molecular target: Protein-tyrosine kinase 6 (Homo sapiens) (UniProt Q13882); details: at 0.1 µM
Chain of Protein-tyrosine kinase 6 (Homo sapiens) (Q13882 whole entry, looked up): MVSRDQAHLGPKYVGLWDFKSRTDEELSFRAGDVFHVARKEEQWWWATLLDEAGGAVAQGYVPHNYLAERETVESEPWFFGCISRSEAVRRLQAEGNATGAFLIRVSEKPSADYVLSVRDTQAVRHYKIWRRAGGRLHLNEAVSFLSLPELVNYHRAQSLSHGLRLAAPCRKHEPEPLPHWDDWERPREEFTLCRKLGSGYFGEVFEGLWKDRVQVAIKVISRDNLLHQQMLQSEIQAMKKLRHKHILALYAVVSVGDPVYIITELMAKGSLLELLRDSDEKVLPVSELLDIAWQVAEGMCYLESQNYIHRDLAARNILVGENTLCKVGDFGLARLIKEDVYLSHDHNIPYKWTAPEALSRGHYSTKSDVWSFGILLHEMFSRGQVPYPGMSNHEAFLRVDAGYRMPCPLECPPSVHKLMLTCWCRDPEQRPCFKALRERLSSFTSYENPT

[7] = molecular target: Protein-tyrosine kinase 6 (Homo sapiens) (UniProt Q13882); details: at 1 µM
[8] = molecular target: Tyrosine-protein kinase BTK (Homo sapiens) (UniProt Q06187); details: at 0.1 µM
Chain of Tyrosine-protein kinase BTK (Homo sapiens) (Q06187 whole entry): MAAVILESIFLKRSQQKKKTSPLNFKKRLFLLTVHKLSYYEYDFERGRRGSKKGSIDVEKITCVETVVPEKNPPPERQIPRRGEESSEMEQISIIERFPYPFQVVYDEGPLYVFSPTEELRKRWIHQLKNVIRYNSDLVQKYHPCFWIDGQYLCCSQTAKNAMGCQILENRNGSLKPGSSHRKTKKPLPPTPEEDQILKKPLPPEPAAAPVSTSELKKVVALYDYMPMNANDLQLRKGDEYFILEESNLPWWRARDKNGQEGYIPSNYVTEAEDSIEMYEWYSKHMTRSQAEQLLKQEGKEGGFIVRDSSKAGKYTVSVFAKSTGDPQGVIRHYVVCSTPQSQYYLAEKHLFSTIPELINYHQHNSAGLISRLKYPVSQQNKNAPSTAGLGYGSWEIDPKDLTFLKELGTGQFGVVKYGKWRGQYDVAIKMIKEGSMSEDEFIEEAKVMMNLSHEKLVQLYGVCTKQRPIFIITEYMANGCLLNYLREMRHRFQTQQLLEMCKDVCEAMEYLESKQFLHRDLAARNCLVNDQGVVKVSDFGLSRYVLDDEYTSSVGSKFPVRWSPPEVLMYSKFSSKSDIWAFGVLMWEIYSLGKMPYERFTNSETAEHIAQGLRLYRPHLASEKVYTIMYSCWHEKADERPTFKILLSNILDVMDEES

[9] = molecular target: Tyrosine-protein kinase BTK (Homo sapiens) (UniProt Q06187); details: at 1 µM
[10] = molecular target: Tyrosine-protein kinase CSK (Homo sapiens) (UniProt P41240); details: at 0.1 µM;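 note: value given is the averaged percent inhibition of CSK kinase activity, from the GSK PKIS kinase inhibitor set screening panel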
Chain of Tyrosine-protein kinase CSK (Homo sapiens) (P41240 2-450 limits assumed): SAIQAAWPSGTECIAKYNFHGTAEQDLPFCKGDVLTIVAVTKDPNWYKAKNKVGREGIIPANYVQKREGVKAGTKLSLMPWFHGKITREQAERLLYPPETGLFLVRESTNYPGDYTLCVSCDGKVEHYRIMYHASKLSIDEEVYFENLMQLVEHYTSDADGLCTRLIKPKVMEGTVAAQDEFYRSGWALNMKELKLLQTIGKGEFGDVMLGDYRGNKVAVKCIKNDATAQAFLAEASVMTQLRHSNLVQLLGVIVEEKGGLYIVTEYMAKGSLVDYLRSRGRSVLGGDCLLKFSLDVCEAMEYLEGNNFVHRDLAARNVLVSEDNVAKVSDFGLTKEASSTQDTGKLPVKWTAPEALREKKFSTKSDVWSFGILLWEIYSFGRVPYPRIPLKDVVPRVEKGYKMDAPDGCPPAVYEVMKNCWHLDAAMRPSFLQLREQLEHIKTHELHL

Chain of Tyrosine-protein kinase receptor UFO (Homo sapiens) (P30530 whole entry): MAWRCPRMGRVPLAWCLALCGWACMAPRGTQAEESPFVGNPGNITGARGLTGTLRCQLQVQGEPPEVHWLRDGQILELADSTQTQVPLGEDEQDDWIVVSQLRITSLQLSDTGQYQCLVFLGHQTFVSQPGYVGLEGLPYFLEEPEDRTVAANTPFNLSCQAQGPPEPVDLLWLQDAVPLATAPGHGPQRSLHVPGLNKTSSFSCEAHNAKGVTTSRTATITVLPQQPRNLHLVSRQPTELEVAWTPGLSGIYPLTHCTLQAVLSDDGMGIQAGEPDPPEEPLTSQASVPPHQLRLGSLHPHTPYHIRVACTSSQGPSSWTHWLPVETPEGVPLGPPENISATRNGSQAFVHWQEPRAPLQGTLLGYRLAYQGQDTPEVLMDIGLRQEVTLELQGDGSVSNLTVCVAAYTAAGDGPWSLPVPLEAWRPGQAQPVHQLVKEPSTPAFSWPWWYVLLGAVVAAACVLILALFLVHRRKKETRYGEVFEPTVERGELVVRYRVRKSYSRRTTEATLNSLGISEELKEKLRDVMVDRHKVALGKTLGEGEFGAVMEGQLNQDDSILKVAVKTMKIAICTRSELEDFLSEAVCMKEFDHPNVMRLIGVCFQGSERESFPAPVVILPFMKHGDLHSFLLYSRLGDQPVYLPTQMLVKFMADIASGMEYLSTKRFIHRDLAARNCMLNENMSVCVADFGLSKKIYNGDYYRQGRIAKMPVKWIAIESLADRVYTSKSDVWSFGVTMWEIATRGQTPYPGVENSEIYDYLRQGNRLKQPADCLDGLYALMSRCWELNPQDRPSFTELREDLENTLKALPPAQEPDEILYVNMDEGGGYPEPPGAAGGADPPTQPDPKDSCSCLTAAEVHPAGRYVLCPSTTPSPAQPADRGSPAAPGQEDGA

Row | Compound | inhibition [1] | inhibition [2] | inhibition [3] | inhibition [4] | inhibition [5] | inhibition [6] | inhibition [7] | inhibition [8] | inhibition [9] | inhibition [10]
1 | CNC(=O)c1cncc(/C=C/c2ccccc2C)c1 | -5.59% | 2.89% | 6.2% | 0.93% | 16.1% | 4.25% | 14.5% | 0.03% | 1.29% | 4.87%
2 | CCN1CCC(C(=O)Nc2n[nH]c3nnc(-c4cccc(F)c4F)cc23)CC1 | 2.22% | 0.62% | 2.33% | -0.1% | 1.04% | -0.63% | -0.63% | 0% | -0.5% | 2.49%
3 | Fc1ccc(Nc2nccc(-c3c(-c4ccc(C(F)(F)F)cc4)nn4ncccc34)n2)cc1F | -7.82% | 2.43% | 2.03% | 0.77% | 5.09% | 3.39% | 0.92% | 1.62% | 0.94% | 1.84%
4 | O=C1Nc2ccccc2/C1=C1\CCc2cc(O)ccc21 | 1.9% | 4.37% | 22% | 0.61% | 7.52% | 5% | 4.05% | -0.87% | 0.47% | 5.49%
5 | O=C(O[C@H]1CN[C@H](C#Cc2cc3ncnc(Nc4ccc(OCc5cccc(F)c5)c(Cl)c4)c3s2)C1)N1CCOCC1 | -9.27% | 3.99% | 1.91% | -1.21% | 3.25% | 5.25% | 9.3% | 0.42% | -0.33% | 7.67%
6 | NS(=O)(=O)c1cccc(N/C=C2\C(=O)Nc3ccccc32)c1 | -2.91% | 2.39% | 8.59% | 2.23% | 5.84% | 3.79% | 5.69% | 0.73% | -0.4% | 3.86%
7 | Cc1cc(O)cc(C)c1/C=C/c1cncc(C(=O)OC(C)(C)C)c1 | -3.72% | 4.36% | 21.7% | 9.3% | 47.3% | 18.1% | 67.5% | 0.92% | 12.8% | 7.62%
8 | c1ccc(-c2n[nH]cc2-c2ccnc(-c3ccc(OCCn4ccnc4)cc3)c2)nc1 | -0.26% | -0.32% | 1.78% | -0.48% | 0.53% | 2.69% | 8.22% | 0.31% | -1.64% | 1%
9 | CC1=C(C(=O)Nc2ccc3[nH]ncc3c2)C(c2ccc(F)cc2)N=C(c2ccc(C(F)(F)F)nc2)N1 (stereo not given) | -0.71% | 2.98% | 3.72% | -0.04% | 3.01% | 2.13% | 3.49% | 0.06% | 0.16% | 1.42%
10 | OCCCNc1nccc(-c2c(-c3ccc(F)cc3)nn3cc(C(F)(F)F)ccc23)n1 | 1.31% | 1.06% | 2.83% | 5.93% | 3.3% | 1.91% | 5.03% | 0.07% | 0.45% | 4.06%
11 | Nc1nonc1-c1nc2cnccc2n1C1CC1 | 0.16% and -1.32% | 2.66% and -2.38% | 4.59% and -2.3% | 6.52% and -2.61% | 4.75% and 2.31% | 5.31% and 2.92% | 3.69% and 2.66% | 1.67% and -4.68% | 1.98% and -4.91% | 3.81% and 3.48%
12 | O=C(O[C@H]1CN[C@H](C#Cc2cc3ncnc(Nc4ccc5c(cnn5Cc5ccccc5)c4)c3s2)C1)N1CCOCC1 | 2.46% | -0.69% | 6.27% | -1.03% | 2.39% | 1.71% | 2.7% | 2.14% | 1.05% | -1.39%
13 | CS(=O)(=O)Nc1ccc(-c2cc(-c3ccccc3)cc(C(N)=O)c2N)cc1 | -0.04% | 0% | 4.17% | 1.21% | 0.72% | 0.76% | 3.55% | -2.25% | -2.03% | 1.18%
14 | CN(C)CCNC(=O)Nc1ccc(N(C)c2ccnc(Nc3ccc(CS(C)(=O)=O)cc3)n2)cc1 | -0.6% | 2.78% | 9.64% | 3.74% | 10.5% | 4.92% | 5.13% | 2.45% | 3.65% | 3.68%
15 | COc1cc(Nc2ncc(-c3ccccc3)o2)cc(OC)c1 | -6.19% | 4.37% | 20.1% | 3.71% | 6.51% | 0.81% | 7.86% | -1.03% | 0.87% | 3.66%
